Laboratory results reported in PubChem BioAssay (NCI).
“And” between values parts separate entries of the source, which are not always exact repeats. Identical values can stand only once. Compounds without any hit were thinned out: in the full panel of roughly 79,000, 15% have a hit. The source holds several records for some structures; these can differ, active in one and inactive in another. The source made the active and inactive calls. Cut-off read from the data, not from the text of the source: active = growth inhibition above about 70%; inactive = the rest. *1 amine or outer side, *2 acyl side, *3 side chain or, on linkers, in order; H or OH if unused. Where a SMILES comes first, the peptide text is derived from it. [ ]: non-standard residue; d: D form. X2 = CC[C@H](C)[C@H](OC(=O)[C@@H](C)[C@@H](CC)N[*:1])C(=O)[*:2]; X3 = C[C@H](N[*:1])C(=O)C(C)(C)C(=O)[*:2]; NMeY = CN[C@@H](Cc1ccc(O)cc1)C(=O)O; NMeL = CN[C@@H](CC(C)C)C(=O)O; NMeV = CN[C@H](C(=O)O)C(C)C

Experiments:
[1] = NCI Yeast Anticancer Drug Screen. Data for the rad50 strain (AID 155);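 note: 0% = growth of vehicle-only cultures of the same strain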; conditions: S. cerevisiae rad50 strain growth inhibition, stronger effect = higher value
How it was run: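 Relative growth inhibition (compound vs vehicle) was measured in yeast with a defined repair-gene alteration.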

[2] = NCI Yeast Anticancer Drug Screen. Data for the mec2-1 strain (AID 157); conditions: S. cerevisiae mec2-1 strain, stronger effect = higher value
How it was run: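 mec2-1 yeast strain, carrying an alteration in DNA damage repair or cell cycle control, was exposed to compounds; growth inhibition was measured relative to vehicle-treated controls.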

[3] = NCI Yeast Anticancer Drug Screen. Data for the sgs1 mgt1 strain (AID 161);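 note: 0% = growth of cultures given vehicle only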; conditions: S. cerevisiae sgs1 mgt1 strain, stronger effect = higher value
How it was run: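 Percent growth inhibition was derived by comparing compound-exposed mutant yeast with vehicle-exposed cultures. The strain carries alterations in DNA damage repair.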

[4] = NCI Yeast Anticancer Drug Screen. Data for the cln2 rad14 strain (AID 165);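 note: 0% = growth equal to vehicle treated cultures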; conditions: S. cerevisiae cln2 rad14 strain, stronger effect = higher value
How it was run: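 Yeast carrying cln2 and rad14 alterations (cell cycle control and DNA damage repair) were exposed to compounds. Growth inhibition was measured against vehicle-treated controls.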

[5] = NCI Yeast Anticancer Drug Screen. Data for the bub3 strain (AID 167); conditions: S. cerevisiae bub3 mutant strain, stronger effect = higher value
How it was run: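 Screening used yeast with an engineered genetic alteration affecting cell cycle control. Compound-exposed cultures were compared with vehicle cultures, and reduced growth was taken as inhibition.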

[6] = NCI Yeast Anticancer Drug Screen. Data for the mlh1 rad18 strain (AID 175); conditions: S. cerevisiae mlh1 rad18 strain growth inhibition, stronger effect = higher value
How it was run: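 Growth inhibition of the yeast strain was measured after compound exposure and expressed relative to vehicle-treated controls. The strain carries defined defects in DNA damage repair.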

[7] = at 5.0 µM (retest, dose inferred, filed as 0.5)
[8] = at 50.0 µM (retest, dose inferred, filed as 5.0)

SMILES | growth inhibition [1, 7] | growth inhibition [1, 8] | growth inhibition ([1]; at 50.0 µM) | growth inhibition [2, 7] | growth inhibition [2, 8] | growth inhibition ([2]; at 50.0 µM) | growth inhibition [3, 7] | growth inhibition [3, 8] | growth inhibition ([3]; at 50.0 µM) | growth inhibition [4, 7] | growth inhibition [4, 8] | growth inhibition ([4]; at 50.0 µM) | growth inhibition [5, 7] | growth inhibition [5, 8] | growth inhibition ([5]; at 50.0 µM) | growth inhibition [6, 7] | growth inhibition [6, 8] | growth inhibition ([6]; at 50.0 µM)
CC[C@H](C)[C@@H]1OC(=O)[C@@H](C)[C@@H](CC)NC(=O)[C@H](C)NC(=O)C(C)(C)C(=O)[C@H](C)NC(=O)[C@H](Cc2ccc(OC)cc2)N(C)C(=O)[C@H](C(C)C)N(C)C(=O)CNC(=O)[C@H](CC(C)C)N(C)C(=O)CNC1=O (cyclo(A[X2]G[NMeL]G[NMeV][NMeY](Me)[X3])) | 99% (active) | 99% (active) | 92% (active) | 99% (active) | 99% (active) | 94% (active) | 99% (active) | 99% (active) | 93% (active) | 98% (active) | 98% (active) | 91% (active) | 99% (active) | 98% (active) | 92.7% (active) | 96% (active) | 97% (active) | 90.2% (active)
O=[N+]([O-])c1cc2c([N+](=O)[O-])cccc2o1 | 15% (inactive) | 98% (active) | 95.9% (active) | 8% (inactive) | 99% (active) | 99.7% (active) | 19% (inactive) | 99% (active) | 99.2% (active) | 0% (inactive) | 99% (active) | 97.3% (active) | 7% (inactive) | 98% (active) | 99.5% (active) | 74% (active) | 99% (active) | 99.5% (active)
O=S(=O)([O-])[O-].[Fe+2].c1ccc(/C(=N\Nc2ccccn2)c2ccccn2)cc1 | 3% (inactive) | 33% (inactive) | 12.9% (inactive) | -2% (inactive) | 39% (inactive) | 82.2% (active) | -4% (inactive) | 22% (inactive) | 16.1% (inactive) | -3% (inactive) | -8% (inactive) | 13.5% (inactive) | 1% (inactive) | 1% (inactive) | 1.75% (inactive) | -3% (inactive) | 7% (inactive) | 25.8% (inactive)
CC1([CH2][Hg][I])CS(=O)(=O)CC(C)([CH2][Hg][I])O1 (stereo not drawn) | 99% (active) | 98% (active) | 95.7% (active) | 100% (active) | 99% (active) | 98% (active) | 100% (active) | 99% (active) | 97.3% (active) | 99% (active) | 98% (active) | 96% (active) | 100% (active) | 99% (active) | 97.8% (active) | 99% (active) | 98% (active) | 96.2% (active)
COc1ccc2c3c1OC1C(=O)C4CC5(c6c(O)ccc(O)c64)C(C2)N(C)CCC315 (stereo not drawn) | -6% (inactive) | 99% (active) | 98.5% (active) | -2% (inactive) | 92% (active) | 99% (active) | -6% (inactive) | 99% (active) | 99.1% (active) | -14% (inactive) | 98% (active) | 98.1% (active) | -3% (inactive) | 99% (active) | 98.5% (active) | 13% (inactive) | 99% (active) | 99% (active)
CC(Br)CN1CCOCC1 (stereo not drawn) | 91% (active) | 97% (active) | 94.2% (active) | 25% (inactive) | 98% (active) | 96.8% (active) | 58% (inactive) | 94% (active) | 67.7% (inactive) | 14% (inactive) | 66% (inactive) | 12.8% (inactive) | -10% (inactive) | 36% (inactive) | 2.6% (inactive) | 66% (inactive) | 97% (active) | 96.2% (active)
Cc1cc(C)c(O)c(C)c1.[Hg] | 99% (active) | 98% (active) | 99.5% (active) | 99% (active) | 99% (active) | 99.5% (active) | 99% (active) | 99% (active) | 99.5% (active) | 99% (active) | 99% (active) | 99.4% (active) | 98% (active) | 99% (active) | 99.3% (active) | 98% (active) | 98% (active) | 99.5% (active)
ClC1=C(Cl)C2(Cl)C3CC4OC4C=CC3C1(Cl)C2(Cl)Cl (stereo not drawn) | 7% (inactive) and 4% (inactive) | 93% (active) and 96% (active) | 96.3% (active) and 39.2% (inactive) | 12% (inactive) and 5% (inactive) | 97% (active) and 98% (active) | 97.3% (active) and 39% (inactive) | 10% (inactive) and 3% (inactive) | 96% (active) and 98% (active) | 96.8% (active) and 73.6% (active) | 0% (inactive) | 96% (active) | 95.3% (active) and 47.4% (inactive) | 2% (inactive) and 5% (inactive) | 96% (active) and 97% (active) | 97.1% (active) and 26.6% (inactive) | 8% (inactive) and 2% (inactive) | 96% (active) | 95.3% (active) and 60.9% (inactive)
CCC1(O)CC(OC2CC(N(C)C)C(OC3CC4OC5CC(=O)C(C)OC5OC4C(C)O3)C(C)O2)c2c(cc3c(c2O)C(=O)c2c(O)ccc(O)c2C3=O)C1C(=O)OC (stereo not drawn) | 88% (active) and 93% (active) | 97% (active) and 98% (active) | 89.9% (active) and 87.5% (active) and 91.9% (active) | 71% (active) and 96% (active) and 95% (active) | 98% (active) | 90% (active) and 89.7% (active) and 92% (active) | 89% (active) and 79% (active) and 93% (active) | 98% (active) and 97% (active) | 91% (active) and 90% (active) | 73% (active) and 85% (active) and 86% (active) | 96% (active) and 97% (active) | 88% (active) and 87.9% (active) and 91.4% (active) | 93% (active) and 92% (active) | 98% (active) and 97% (active) | 88.6% (active) and 87.2% (active) and 84.8% (active) | 92% (active) and 96% (active) and 94% (active) | 97% (active) and 96% (active) and 98% (active) | 89.8% (active) and 86% (active) and 89.9% (active)
Cc1cn(CC2C=CC(CS[As](C)C)O2)c(=O)[nH]c1=O (stereo not drawn) | 7% (inactive) | 75% (active) | 69.7% (inactive) | 1% (inactive) | 83% (active) | 92.2% (active) | 4% (inactive) | 98% (active) | 94.8% (active) | 0% (inactive) | 95% (active) | 72% (active) | 0% (inactive) | 45% (inactive) | 53% (inactive) | -1% (inactive) | 84% (active) | 99.1% (active)
ClCCN(CCCl)c1ccc(C=NCCCCN=Cc2ccc(N(CCCl)CCCl)cc2)cc1 | 3% (inactive) | 82% (active) | 88.8% (active) | 10% (inactive) | 47% (inactive) | 47% (inactive) | 8% (inactive) | 62% (inactive) | 82.8% (active) | -10% (inactive) | 82% (active) | 88.6% (active) | -10% (inactive) | 3% (inactive) | 7.15% (inactive) | 63% (inactive) | 95% (active) | 85.8% (active)
N#C[S-].[Ce+3].c1ccc(-c2ccccn2)nc1.c1ccc(-c2ccccn2)nc1.c1ccc(-c2ccccn2)nc1 | 63% (inactive) | 98% (active) | 91.5% (active) | 43% (inactive) | 99% (active) | 94% (active) | 51% (inactive) | 99% (active) | 92.9% (active) | 31% (inactive) | 93% (active) | 91.5% (active) | 55% (inactive) | 98% (active) | 92.3% (active) | 63% (inactive) | 98% (active) | 91.4% (active)
O=C(c1ccc(Br)cc1)C1C(c2ccccc2)N1C1CCCCC1 (stereo not drawn) | 1% (inactive) | 79% (active) | 95.7% (active) | 0% (inactive) | 73% (active) | 96.6% (active) | -1% (inactive) | 72% (active) | 96.5% (active) | -4% (inactive) | 58% (inactive) | 94.2% (active) | 4% (inactive) | 94% (active) | 95% (active) | -2% (inactive) | 86% (active) | 91% (active)
CC[C@@]1(O)C(=O)OCc2c1cc1n(c2=O)Cc2cc3cc4c(cc3nc2-1)OCO4 | 95% (active) | 92% (active) | 72.4% (active) | 97% (active) | 94% (active) | 81.3% (active) | 91% (active) | 85% (active) | 80.9% (active) | 48% (inactive) | 47% (inactive) | 71.7% (active) | 85% (active) | 83% (active) | 74.3% (active) | 91% (active) | 89% (active) | 34.4% (inactive)
O=C1C=CC(=O)c2c(O)ccc(O)c21 | 99% (active) and 16% (inactive) | 17% (inactive) and 93% (active) | 89.1% (active) and 64% (inactive) | 99% (active) and -14% (inactive) | 14% (inactive) and 95% (active) | 91.5% (active) and 68.8% (inactive) | 97% (active) and -5% (inactive) | 19% (inactive) and 95% (active) | 91% (active) and 80.3% (active) | 98% (active) and 20% (inactive) | 16% (inactive) and 93% (active) | 88.8% (active) and 77.7% (active) | 99% (active) and 11% (inactive) | 80% (active) and 93% (active) | 89.6% (active) and 79.1% (active) | 99% (active) and -4% (inactive) | 21% (inactive) and 92% (active) | 88.4% (active)
CCC[CH2][Sn]1([CH2]CCC)[O]CC[S]1 | 83% (active) | 99% (active) | 99.1% (active) | 87% (active) | 99% (active) | 99% (active) | 81% (active) | 99% (active) | 98.2% (active) | 78% (active) | 99% (active) | 97.3% (active) | 87% (active) | 99% (active) | 96.1% (active) | 84% (active) | 99% (active) | 99.2% (active)
